# Screening results as filed in PubChem.
# The full list was thinned out, with hits kept by preference.
# Tg IFNy HTS = inhibitors of Toxoplasma gondii growth with IFN-gamma; AID 1259416; Toxoplasma gondii growth in IFN-gamma-treated host cells; hits give low values; activity change, negative = inhibition, % (concentration not given with the values); 69,000 tested, 3.8% active; in the data active = activity change below about -70%, passing the limit was not always enough;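 note: host cells are HeLa cells infected with Toxoplasma gondii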
# Numbers stand for hits; n = inactive; ! = not confirmed by another sample.
SMILES,Tg IFNy HTS
O=C(Sc1ccc(Cl)cc1)c1cnn(-c2ccc(Cl)cc2)c1C(F)(F)F,-95
CCOC(=O)[C@@]12CCCN(CC3CCOCC3)C[C@@H]1CN(C(C)=O)C2,n
CCc1ccc(NC(=O)N2CCc3nc(-c4ccc(OC)c(OC)c4)sc3C2)cc1,-79.2
Cc1cc(NC(=S)NC(=O)c2cccs2)ccc1-c1cc2ccccc2oc1=O,-80
O=C(NCCc1csc(-c2ccc(Cl)cc2)n1)c1ccccc1C(F)(F)F,n
Cc1cccc(CN2CCC3C2CCC(=O)N3CC2CCOCC2)c1 (centres undefined),n
COc1ncccc1C(=O)NCCC(=O)Nc1cccc(C)c1,n
Cc1ccc(S(=O)(=O)Nc2ccc3c(c2)C(=O)N([C@@H](C)CO)C[C@H](C)[C@@H](CN(C)Cc2ccc(C(F)(F)F)cc2)O3)cc1,n
CCCCCN(C)C(=O)c1ncn2c1CN(CC1CC1)S(=O)(=O)c1ccccc1-2,n
COC(=O)c1cn(C[C@H]2CCCN(C(=O)OC(C)(C)C)C2)nn1,n
COc1ccc(NC(=O)Nc2ccc(OC)c(OC3CCCC3)c2)cc1OC1CCCC1,n
O=C(c1cc2cccnc2n(Cc2ccc(Cl)cc2)c1=O)N1CCN(c2ccccc2)CC1,n
Nc1nc(Nc2ccc3c(c2)CC[C@@H](N2CCCC2)CC3)nn1-c1cc2c(nn1)-c1ccccc1CCC2,-76
CCOC(=O)c1[nH]c2cc(Cl)cc(Cl)c2c1CCC(=O)O,n
CN(C)Cc1noc2c1CN(Cc1nccn1C)CC2,-75
O=C(CN1C(=O)CCc2cc(Br)ccc21)Nc1cccc2c1CCCC2,n
CC1CCN(c2ncnc3c2cnn3CC(=O)Nc2ccc(N3CCOCC3)cc2)CC1,n
Cc1cccc(C2c3[nH]c4ccccc4c3CCN2C(=O)c2ccccc2Cl)c1 (centres undefined),-110
O=c1c(C(c2cccnc2)c2c(O)nc3n(c2=O)CCS3)c(O)nc2n1CCS2,n
Cc1ccc2[nH]cc(CCN3CC(C(=O)NCCc4ccc(F)cc4)CC3=O)c2c1 (centres undefined),n
CN(C)Cc1cnc2n1CCN(C(=O)Cc1ccsc1)CC2,n
O=C(Nc1ccccc1F)c1c(O)c2cccnc2n(-c2cccc(F)c2)c1=O,n
CN(C)C(=O)N1CCC2(CC1)C(c1cnn(C)c1)CC(=O)N2C (centres undefined),n
CCN1C(=O)CCc2cc(NC(=O)C3CCC3)ccc21,n
Cc1cccc2cc(CN(Cc3ccccc3)C(=O)Nc3ccc(F)cc3)c(=O)[nH]c12,-104
SMILES,Tg IFNy HTS
Cc1ncc(Sc2ccc(Cl)cc2)c(-c2ccc(Cl)cc2)n1,n
CN1C(=O)c2cc(NC(=O)Cc3cccs3)ccc2OC[C@H]2O[C@H](CC(=O)NCc3ccc(-c4ccccc4)cc3)CC[C@@H]21,-85
CCc1cn[nH]c1C1CCN(Cc2cn[nH]c2C(=O)O)CC1,n
CCOC(=O)N1CCC2(CC1)OC(=O)C(C)=C2C(=O)NCCCc1ccccc1,n
CCOc1ccc(CNC(=O)c2nc(Nc3ccc(CC)cc3)c3ccccc3n2)cc1,n
COc1cncc(-c2ccc(F)c(CO)c2)c1,n
CCCCCC(=O)Nc1ccc2c(c1)Cc1ccccc1-2,n
CCN1c2cc(C)ccc2-n2cccc2C12CCN(C(=O)Nc1ccc(Cl)cc1)CC2,n
COc1ccc(-c2nc3c(s2)CN(C(=O)Nc2cc(C)ccc2C)CC3)cc1OC,n
Cc1ccc2cccc(N3C(=O)Nc4ccccc4N3O)c2n1,n
O=C1[C@@H]2CN(c3ccccn3)C[C@@H]2CN1c1cccnc1,n
CCOc1ccc(-c2nnc(OCC)c3ccccc23)cc1,n
Cc1ccc(NC(=O)N(Cc2ccco2)Cc2cc3cc4c(cc3[nH]c2=O)OCCO4)cc1,n
CCc1noc(C(C)n2ccnc2-c2cnc(-c3ccco3)nc2)n1 (centres undefined),n
Cc1cccc(C2c3[nH]c4ccccc4c3CCN2C(=O)c2ccccc2)c1 (centres undefined),n
CN1C(=O)c2cc(NC(=O)Cc3cccs3)ccc2OC[C@H]2O[C@@H](CC(=O)NCCc3ccncc3)CC[C@@H]21,n
CN(C)c1ccc(C(=C2C=CC(=[N+](C)C)C=C2)c2ccc(N(C)C)cc2)cc1,-81
CNC(=O)[C@@H](NC(=O)[C@H](CC(C)C)[C@H](O)C(=O)NO)C(C)(C)C,n
COc1ccc(S(=O)(=O)N2CCN(CC(O)c3ccc4c(c3)OCCCO4)CC2)cc1 (centres undefined),n
O=C(O)Cn1cnc2ccccc2c1=O,n
CN1CCN(C2Cc3ccccc3Sc3ccc(Cl)cc32)CC1 (centres undefined),-82
O=C(NCc1cccc(F)c1)Nc1ccc(-c2nc(-c3ccccc3)co2)cc1,n
COc1ccc(-c2nc(Cn3c(C)cc(C)c(-c4nc(-c5ccccc5)no4)c3=O)c(C)o2)cc1,-86
Cc1nnc(-c2ccc(C(C)N3CCCCC3)cc2)s1 (centres undefined),n
O=C1C(Cc2ccccc2)N=C2c3ccccc3N=C(SCc3cccc(Cl)c3)N12 (centres undefined),n
C[C@H]1CN([C@@H](C)CO)C(=O)Cc2cc(NC(=O)C3CCCCC3)ccc2O[C@@H]1CN(C)Cc1ccc(Cl)c(Cl)c1,n
